{"source": "PubChem BioAssay (EPA / NIEHS)", "note": "Active and inactive are the calls of the source. Rule for the calls: active = hit-call score of the fitted dose curve at least 0.9, where 1 is the maximum; inactive = score below 0.9.", "data": [{"assay": "ATG_GRE_CIS: Attagene CIS-FACTORIAL HepG2 Assay for human Glucocorticoid Response Elements (GRE) (AID 2282947)", "settings": "HepG2 GRE cis-reporter, Attagene multiplex mRNA; actives raise or lower the signal", "experimental": "ATG_CIS is a cell-based, multiplexed-readout assay that uses HepG2, a human liver cell line, with measurements taken at 24 hours after chemical dosing in a 24-well plate.ATG_GRE_CIS is one of 52 assay component(s) measured or calculated from the ATG_CIS assay. It is designed to make measurements of mRNA induction, a form of inducible reporter, as detected with fluorescence intensity signals by Reverse transcription polymerase chain reaction (RT-PCR) and Capillary electrophoresis technology.Data from the assay component ATG_GRE_CIS was analyzed into 1 assay endpoint. This assay endpoint, ATG_GRE_CIS, was analyzed with bidirectional fitting relative to DMSO as the negative control and baseline of activity. Using a type of inducible reporter, measures of mRNA for gain or loss-of-signal activity can be used to understand the reporter gene at the transcription factor-level as they relate to the gene NR3C1. Furthermore, this assay endpoint can be referred to as a primary readout, because this assay has produced multiple assay endpoints where this one serves a reporter gene function. To generalize the intended target to other relatable targets, this assay endpoint is annotated to the nuclear receptor intended target family, where the subfamily is steroidal.\nHuman liver HepG2 cells are transiently transfected with multiple reporter transcription units (MRTUs) in 6-well plates using FuGene 6 reagent (Roche; 3 ml FuGene/1 mg DNA). The MRTU constructs are regulated by a cis-regulating element (promoter). […] A major difference between the CIS and TRANS system is that in CIS activities of endogenous TFs are measured, whereas the TRANS assay evaluates changes in activities of exogenous, chimeric NR-Gal4 proteins. […] At the end of 24 hour incubation, total RNA was isolated using TriZol reagent (Invitrogen). The isolated RNA is then reverse-transcribed using oligo(dT) primer and Mo-MLV reverse transcriptase (Invitrogen) with DNAse I (Ambion) treatment for 30 min. The one-tenth of the produced cDNA was amplified by PCR using Taq DNA polymerase (Invitrogen) and two reporter sequence-specific primers. The PCR products were fluorescently labeled by primer extension with 6-arboxyfluorescein (6-FAM) 5'-labeled reporter sequence-specific primer (2 min at 95 C, 20 s at 68 C and 10 min at 72 C) and these products were digested with 5U of HpaI (New England Biolabs) for 2h at 37 C. The fragments were purified using Qiaquick PCR columns (Qiagen), analyzed on an ABI 3130xL genetic analyzer (Applied Biosystems) with peak positions identified by using a set of X-rhodamine (ROX)-labeled MapMarker1000 molecular weight standards (BioVentures). The raw capillary electrophoresis data was processed using Attagraph software (Attagene).", "values": [{"smiles": "NCCOCCO", "outcome": "inactive"}, {"smiles": "O=C(O)c1ccc(C(=O)O)cc1", "outcome": "inactive"}, {"smiles": "C=CCOC(=O)CCC1CCCCC1", "outcome": "inactive"}, {"smiles": "CC(C)c1ccc(C(C)C)cc1", "outcome": "inactive"}, {"smiles": "CC(C)(C)NC(N)=O", "outcome": "inactive"}, {"smiles": "O=C(O)C[C@H](O)C[C@H](O)/C=C/c1c(C2CC2)nc2ccccc2c1-c1ccc(F)cc1", "outcome": "inactive"}, {"smiles": "CCCCCCOC(=O)CCCCC", "outcome": "inactive"}, {"smiles": "O=S(=O)(O)c1cccc2c(S(=O)(=O)O)cccc12", "outcome": "inactive"}, {"smiles": "CC1CC(OC(=O)c2ccccc2O)CC(C)(C)C1", "note": "(stereo not given)", "outcome": "inactive"}, {"smiles": "CCCCCCCCCCN", "outcome": "inactive"}, {"smiles": "CC(C)C[C@H]1C(=O)N2CCC[C@H]2[C@]2(O)O[C@](NC(=O)[C@@H]3C=C4c5cccc6[nH]c(Br)c(c56)C[C@H]4N(C)C3)(C(C)C)C(=O)N12", "outcome": "inactive"}, {"smiles": "C=CCOc1nc(OCC=C)nc(OCC=C)n1", "outcome": "inactive"}, {"smiles": "O=C(O)c1cccc(C(F)(F)F)c1", "outcome": "inactive"}, {"smiles": "CC(C)(Oc1ccc(CCNC(=O)c2ccc(Cl)cc2)cc1)C(=O)O", "outcome": "inactive"}, {"smiles": "NCCCN1CCOCC1", "outcome": "inactive"}, {"smiles": "CCC(C(=O)NC(N)=O)c1ccccc1", "note": "(stereo not given)", "outcome": "inactive"}, {"smiles": "CC(C)(COC(=O)c1ccccc1)COC(=O)c1ccccc1", "outcome": "inactive"}, {"smiles": "CCOc1ccccc1OCC", "outcome": "inactive"}, {"smiles": "CC(=O)[O][Al][O]C(C)=O", "outcome": "inactive"}, {"smiles": "c1cc(C(c2ccc(OCC3CO3)cc2)c2ccc(OCC3CO3)cc2)ccc1OCC1CO1", "note": "(stereo not given)", "outcome": "inactive"}, {"smiles": "S=C(S)NCCNC(=S)S", "outcome": "inactive"}, {"smiles": "CC(C)C1CCC(O)CC1", "note": "(stereo not given)", "outcome": "inactive"}, {"smiles": "CCCCCCCCC=O", "outcome": "inactive"}, {"smiles": "OC[C@H]1O[C@H](O[C@]2(CCl)O[C@H](CCl)[C@@H](O)[C@@H]2O)[C@H](O)[C@@H](O)[C@H]1Cl", "outcome": "inactive"}, {"smiles": "CCCC1CCC(=O)O1", "note": "(stereo not given)", "outcome": "inactive"}, {"smiles": "Nc1ccc(S(N)(=O)=O)cc1", "outcome": "inactive"}, {"smiles": "CCCc1c(OCCCOc2ccc(OCC(=O)O)cc2)ccc(C(C)=O)c1O", "outcome": "inactive"}, {"smiles": "COc1nc(C)nc(N)n1", "outcome": "inactive"}, {"smiles": "CCCCCCCCCCCCOCCO", "outcome": "inactive"}, {"smiles": "O=C(O)CCCCCCCCCCC(=O)O", "outcome": "inactive"}, {"smiles": "CO[Si](C)(OC)c1ccccc1", "outcome": "inactive"}, {"smiles": "CC1COc2ccccc2N1C(=O)C(Cl)Cl", "note": "(stereo not given)", "outcome": "inactive"}, {"smiles": "CN(C)C(=N)N=C(N)N", "outcome": "inactive"}, {"smiles": "CCCCCCCCCCC(CO)CCCCCCCC", "note": "(stereo not given)", "outcome": "inactive"}, {"smiles": "O=C1c2ccccc2C(=O)N1SC1CCCCC1", "AC50": "169 µM (active)"}, {"smiles": "CCC(C)CCCC(C)(C)O", "note": "(stereo not given)", "outcome": "inactive"}, {"smiles": "O=C=NC1CCC(CC2CCC(N=C=O)CC2)CC1", "note": "(stereo not given)", "outcome": "inactive"}, {"smiles": "CCCc1ccccc1O", "outcome": "inactive"}, {"smiles": "O=C(O)c1snc(Cl)c1Cl", "outcome": "inactive"}, {"smiles": "COc1ccc(OC)c(OC)c1", "outcome": "inactive"}]}]}
